Experimental data: the supplement of paper PMC8728848
Many of the other results were omitted from the sample, so the strongest signals are more common in it than they were.

What was measured:
Assay in all cases: glycan array binding signal (z-score within array); higher = stronger binding
[1] = tested on: Gal(b1-3)GalNAc(a1-3)[Fuc(a1-2)]Gal(b1-4)GlcNAc; details: glycan notation: IUPAC condensed, linker removed
How it was run: (§1)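 The binding signal is a Z-score computed within each array. Data were drawn from 3228 arrays in the Consortium for Functional Glycomics database, restricted to those with a known protein sequence. Scores were averaged over arrays of the same protein sequence at different concentrations or buffers, and over linkers, and negative values can be taken as non-binding.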

[2] = tested on: Gal(b1-3)GlcNAc(b1-3)Gal(b1-4)GlcNAc(b1-6)[Gal(b1-3)GlcNAc(b1-3)]Gal(b1-4)Glc; details: glycan notation: IUPAC condensed, linker removed
How it was run: as §1

[3] = tested on: Gal(b1-3)GlcNAc(a1-6)Gal(b1-4)GlcNAc; details: glycan notation: IUPAC condensed, linker removed
How it was run: as §1

Gal(a1-4)GlcNAc = details: glycan notation: IUPAC condensed, linker removed
How it was run: as §1

[4] = tested on: Gal(b1-3)GalNAc(b1-4)Gal(b1-4)Glc; details: glycan notation: IUPAC condensed, linker removed
How it was run: as §1

Gal(a1-4)Gal(b1-4)GlcNAc = details: glycan notation: IUPAC condensed, linker removed
How it was run: as §1

Gal(a1-6)Glc = details: glycan notation: IUPAC condensed, linker removed
How it was run: as §1

Gal(b1-2)Gal = details: glycan notation: IUPAC condensed, linker removed
How it was run: as §1

[5] = tested on: Gal(b1-3)GlcNAc(b1-2)Man(a1-3)[GlcNAc(b1-4)][Gal(b1-3)GlcNAc(b1-2)Man(a1-6)]Man(b1-4)GlcNAc(b1-4)GlcNAc; details: glycan notation: IUPAC condensed, linker removed
How it was run: as §1

[6] = tested on: Gal(b1-3)GalNAc(b1-4)[Neu5Ac(a2-3)]Gal(b1-4)Glc; details: glycan notation: IUPAC condensed, linker removed
How it was run: as §1

[7] = tested on: Gal(b1-3)GlcNAc(b1-2)Man(a1-3)[Gal(b1-3)GlcNAc(b1-2)Man(a1-6)]Man(b1-4)GlcNAc(b1-4)[Fuc(a1-6)]GlcNAc; details: glycan notation: IUPAC condensed, linker removed
How it was run: as §1

[8] = tested on: Gal(b1-3)GlcNAc(b1-3)Gal(b1-4)GlcNAc(b1-2)[Gal(b1-3)GlcNAc(b1-3)Gal(b1-4)GlcNAc(b1-6)]Man(a1-6)[Gal(b1-3)GlcNAc(b1-3)Gal(b1-4)GlcNAc(b1-2)Man(a1-3)]Man(b1-4)GlcNAc(b1-4)[Fuc(a1-6)]GlcNAc; details: glycan notation: IUPAC condensed, linker removed
How it was run: as §1

Gal(b1-3)Gal = details: glycan notation: IUPAC condensed, linker removed
How it was run: as §1

Gal(a1-4)Gal(b1-4)Glc = details: glycan notation: IUPAC condensed, linker removed
How it was run: as §1

[9] = tested on: Gal(b1-3)Gal(b1-4)GlcNAc(b1-2)Man(a1-3)[Gal(b1-3)Gal(b1-4)GlcNAc(b1-2)Man(a1-6)]Man(b1-4)GlcNAc(b1-4)GlcNAc; details: glycan notation: IUPAC condensed, linker removed
How it was run: as §1

Gal(b1-3)GalNAc(b1-3)Gal = details: glycan notation: IUPAC condensed, linker removed; mutation: R125K
How it was run: as §1

[10] = tested on: Gal(b1-3)GalNAc(b1-3)Gal(b1-4)Glc; details: glycan notation: IUPAC condensed, linker removed
How it was run: as §1

[11] = tested on: Gal(b1-3)GlcNAc(b1-2)Man(a1-3)[Gal(b1-3)GlcNAc(b1-2)Man(a1-6)]Man(b1-4)GlcNAc(b1-4)GlcNAc; details: glycan notation: IUPAC condensed, linker removed
How it was run: as §1

[12] = tested on: Gal(b1-3)GalNAc(b1-3)Gal(a1-4)Gal(b1-4)Glc; details: glycan notation: IUPAC condensed, linker removed
How it was run: as §1

[13] = tested on: Gal(b1-3)GlcNAc(b1-3)Gal(b1-4)GlcNAc; details: glycan notation: IUPAC condensed, linker removed
How it was run: as §1

Sequence of CHI3L1 (Homo sapiens), P36222 (P36222 whole entry): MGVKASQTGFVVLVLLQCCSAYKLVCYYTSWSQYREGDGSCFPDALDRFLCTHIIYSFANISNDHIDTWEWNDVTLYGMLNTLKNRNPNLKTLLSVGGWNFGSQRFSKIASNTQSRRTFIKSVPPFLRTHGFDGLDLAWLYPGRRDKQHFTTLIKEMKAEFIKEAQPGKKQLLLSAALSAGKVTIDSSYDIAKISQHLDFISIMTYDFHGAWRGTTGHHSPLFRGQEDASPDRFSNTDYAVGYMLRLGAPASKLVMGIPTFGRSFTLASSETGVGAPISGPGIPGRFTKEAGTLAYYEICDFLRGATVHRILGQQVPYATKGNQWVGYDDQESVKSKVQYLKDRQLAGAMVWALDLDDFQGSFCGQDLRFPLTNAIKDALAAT
Sequence of 6RG (Lolium perenne) (chain, as listed by the source): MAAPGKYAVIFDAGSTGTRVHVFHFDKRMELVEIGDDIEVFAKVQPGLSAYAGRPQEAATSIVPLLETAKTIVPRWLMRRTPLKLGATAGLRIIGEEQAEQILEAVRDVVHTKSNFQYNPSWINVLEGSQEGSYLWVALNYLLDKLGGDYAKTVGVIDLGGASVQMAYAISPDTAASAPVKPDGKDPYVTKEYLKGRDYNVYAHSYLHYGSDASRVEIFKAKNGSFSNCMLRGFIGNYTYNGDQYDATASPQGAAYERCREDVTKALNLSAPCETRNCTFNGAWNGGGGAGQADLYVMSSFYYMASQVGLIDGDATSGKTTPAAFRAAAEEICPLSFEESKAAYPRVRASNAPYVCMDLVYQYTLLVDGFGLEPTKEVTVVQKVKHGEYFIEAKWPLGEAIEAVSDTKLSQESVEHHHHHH
Sequence of Regenerating Gene IV (Homo sapiens), Q9BYZ8 (Q9BYZ8 whole entry, looked up): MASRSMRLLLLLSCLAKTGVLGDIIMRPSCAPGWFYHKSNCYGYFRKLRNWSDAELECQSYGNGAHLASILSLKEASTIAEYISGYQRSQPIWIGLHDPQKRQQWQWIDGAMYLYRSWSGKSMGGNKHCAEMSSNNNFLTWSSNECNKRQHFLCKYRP
Sequence of PILRb (Mus musculus), Q2YSF2 (Q2YSF2 entry or part of it): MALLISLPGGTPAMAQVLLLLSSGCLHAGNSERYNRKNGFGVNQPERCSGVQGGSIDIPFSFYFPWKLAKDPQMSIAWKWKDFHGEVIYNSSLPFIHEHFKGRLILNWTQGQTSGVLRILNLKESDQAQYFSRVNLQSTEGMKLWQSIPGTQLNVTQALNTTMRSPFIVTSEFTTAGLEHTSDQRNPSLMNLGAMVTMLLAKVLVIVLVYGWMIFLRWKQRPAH
Sequence of Avaren (Actinomycete K97) (chain, as listed by the source): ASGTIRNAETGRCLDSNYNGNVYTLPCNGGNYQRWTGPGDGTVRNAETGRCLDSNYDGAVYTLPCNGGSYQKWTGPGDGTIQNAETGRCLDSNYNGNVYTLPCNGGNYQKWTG
Sequence of C3b (Homo sapiens), P01024 (P01024 23-667): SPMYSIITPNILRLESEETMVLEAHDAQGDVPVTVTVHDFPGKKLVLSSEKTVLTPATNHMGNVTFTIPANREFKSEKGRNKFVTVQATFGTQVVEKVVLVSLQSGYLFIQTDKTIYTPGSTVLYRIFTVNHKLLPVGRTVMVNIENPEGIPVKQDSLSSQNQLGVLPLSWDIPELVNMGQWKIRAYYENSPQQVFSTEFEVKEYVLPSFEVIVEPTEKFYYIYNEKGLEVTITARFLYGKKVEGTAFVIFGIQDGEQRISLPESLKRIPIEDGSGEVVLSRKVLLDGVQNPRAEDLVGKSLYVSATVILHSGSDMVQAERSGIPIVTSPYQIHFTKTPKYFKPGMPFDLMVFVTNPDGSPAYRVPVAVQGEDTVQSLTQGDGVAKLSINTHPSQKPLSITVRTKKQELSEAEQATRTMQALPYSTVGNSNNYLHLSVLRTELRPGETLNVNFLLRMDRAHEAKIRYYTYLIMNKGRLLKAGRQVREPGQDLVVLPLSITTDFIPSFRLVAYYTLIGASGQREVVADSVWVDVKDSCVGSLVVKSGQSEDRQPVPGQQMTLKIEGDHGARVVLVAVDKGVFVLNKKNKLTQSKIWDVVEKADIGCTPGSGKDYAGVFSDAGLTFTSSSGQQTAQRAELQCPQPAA
Sequence of PILRa (Mus musculus), Q2YSF3 (Q2YSF3 entry or part of it): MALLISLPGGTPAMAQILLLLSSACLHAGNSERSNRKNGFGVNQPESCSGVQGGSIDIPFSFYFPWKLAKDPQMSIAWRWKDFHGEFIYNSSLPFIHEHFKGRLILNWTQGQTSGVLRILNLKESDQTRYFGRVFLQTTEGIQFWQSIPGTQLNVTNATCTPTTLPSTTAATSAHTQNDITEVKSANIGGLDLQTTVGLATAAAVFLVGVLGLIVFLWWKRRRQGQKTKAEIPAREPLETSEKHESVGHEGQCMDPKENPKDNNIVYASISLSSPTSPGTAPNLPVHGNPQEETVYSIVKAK
Sequence of Neurocan (Homo sapiens), O14594 (O14594 other isoform, or with tags, fused parts or gaps): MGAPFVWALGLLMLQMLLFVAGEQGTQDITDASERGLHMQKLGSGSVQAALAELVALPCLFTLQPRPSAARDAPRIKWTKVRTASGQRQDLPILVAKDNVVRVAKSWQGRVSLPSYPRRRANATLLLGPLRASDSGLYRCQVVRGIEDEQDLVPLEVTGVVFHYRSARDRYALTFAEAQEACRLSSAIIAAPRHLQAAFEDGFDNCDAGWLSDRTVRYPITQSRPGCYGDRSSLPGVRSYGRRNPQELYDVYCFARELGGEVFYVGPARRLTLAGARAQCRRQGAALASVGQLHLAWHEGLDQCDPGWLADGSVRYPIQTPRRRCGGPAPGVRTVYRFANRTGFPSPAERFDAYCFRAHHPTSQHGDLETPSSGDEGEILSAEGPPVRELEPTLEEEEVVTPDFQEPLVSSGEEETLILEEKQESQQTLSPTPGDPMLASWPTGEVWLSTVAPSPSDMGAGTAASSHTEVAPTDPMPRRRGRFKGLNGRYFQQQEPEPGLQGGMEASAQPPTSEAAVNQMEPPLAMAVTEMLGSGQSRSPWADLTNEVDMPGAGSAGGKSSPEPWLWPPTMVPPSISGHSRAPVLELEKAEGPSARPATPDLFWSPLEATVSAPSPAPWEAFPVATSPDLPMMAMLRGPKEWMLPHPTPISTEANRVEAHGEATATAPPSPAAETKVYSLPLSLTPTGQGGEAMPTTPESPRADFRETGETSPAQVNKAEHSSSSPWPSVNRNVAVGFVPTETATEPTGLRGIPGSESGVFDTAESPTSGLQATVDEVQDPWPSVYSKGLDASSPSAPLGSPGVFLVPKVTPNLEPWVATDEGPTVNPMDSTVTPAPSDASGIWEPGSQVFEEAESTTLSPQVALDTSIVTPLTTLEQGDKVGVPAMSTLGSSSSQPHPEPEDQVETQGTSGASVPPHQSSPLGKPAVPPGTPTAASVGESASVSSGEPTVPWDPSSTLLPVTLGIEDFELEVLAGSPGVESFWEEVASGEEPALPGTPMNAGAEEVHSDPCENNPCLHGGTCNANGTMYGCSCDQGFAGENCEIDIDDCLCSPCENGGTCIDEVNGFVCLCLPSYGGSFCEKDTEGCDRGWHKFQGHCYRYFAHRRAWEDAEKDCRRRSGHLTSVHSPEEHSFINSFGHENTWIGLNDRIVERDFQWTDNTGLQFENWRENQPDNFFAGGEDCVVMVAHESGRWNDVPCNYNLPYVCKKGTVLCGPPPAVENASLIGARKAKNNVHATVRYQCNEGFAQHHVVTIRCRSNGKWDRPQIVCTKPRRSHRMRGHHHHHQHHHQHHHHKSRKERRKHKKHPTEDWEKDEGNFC
Sequence of wLAT-1A (Homo sapiens), Q01650 (Q01650 whole entry): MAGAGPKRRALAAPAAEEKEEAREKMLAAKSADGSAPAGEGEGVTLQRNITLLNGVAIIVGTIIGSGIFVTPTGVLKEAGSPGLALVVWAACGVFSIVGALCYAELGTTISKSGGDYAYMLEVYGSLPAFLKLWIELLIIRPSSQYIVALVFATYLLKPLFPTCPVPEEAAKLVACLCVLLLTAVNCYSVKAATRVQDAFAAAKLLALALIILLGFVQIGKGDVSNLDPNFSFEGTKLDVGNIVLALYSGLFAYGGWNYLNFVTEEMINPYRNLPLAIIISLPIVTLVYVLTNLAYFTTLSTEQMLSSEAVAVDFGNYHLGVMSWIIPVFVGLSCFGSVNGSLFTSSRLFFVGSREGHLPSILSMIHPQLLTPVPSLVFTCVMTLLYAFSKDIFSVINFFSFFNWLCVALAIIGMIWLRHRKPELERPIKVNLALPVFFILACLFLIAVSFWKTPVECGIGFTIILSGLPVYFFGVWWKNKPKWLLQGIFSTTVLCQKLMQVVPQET
Sequence of CHT (Homo sapiens) (chain, as listed by the source): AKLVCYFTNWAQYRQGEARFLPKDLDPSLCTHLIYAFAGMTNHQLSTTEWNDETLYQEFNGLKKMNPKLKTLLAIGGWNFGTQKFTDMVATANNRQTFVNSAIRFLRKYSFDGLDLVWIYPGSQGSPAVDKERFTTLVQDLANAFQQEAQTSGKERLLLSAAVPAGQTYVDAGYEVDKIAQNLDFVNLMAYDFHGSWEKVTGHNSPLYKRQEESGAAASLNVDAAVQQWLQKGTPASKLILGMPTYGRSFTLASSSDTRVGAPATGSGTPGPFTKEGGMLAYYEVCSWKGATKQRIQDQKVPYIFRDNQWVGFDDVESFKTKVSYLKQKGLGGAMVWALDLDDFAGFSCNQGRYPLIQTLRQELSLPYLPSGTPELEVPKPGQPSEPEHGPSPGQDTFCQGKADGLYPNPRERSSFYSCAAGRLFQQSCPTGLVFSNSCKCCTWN

PILRa (Mus musculus), Q2YSF3 was tested, and the “glycan array binding signal (z-score)” value [1] was -0.192 and the “glycan array binding signal (z-score)” value [2] was -0.146.

Neurocan (Homo sapiens), O14594 was tested, and the “glycan array binding signal (z-score)” value [3] was -0.985.

For C3b (Homo sapiens), P01024, the “glycan array binding signal (z-score)” value (Gal(a1-4)GlcNAc) was -0.904 and the “glycan array binding signal (z-score)” value [4] was -0.644.

In the case of CHI3L1 (Homo sapiens), P36222, the “glycan array binding signal (z-score)” value (Gal(a1-4)Gal(b1-4)GlcNAc) is reported as -0.117, the “glycan array binding signal (z-score)” value (Gal(a1-6)Glc) is reported as -0.088 and the “glycan array binding signal (z-score)” value (Gal(b1-2)Gal) is reported as -0.006. The “glycan array binding signal (z-score)” value [5] was 0.123.

In the case of MpAFP RI GFP (Marinomonas primoryensis), the “glycan array binding signal (z-score)” value [6] is reported as -0.54 and the “glycan array binding signal (z-score)” value [5] is reported as 1.37.

With CHT (Homo sapiens) the “glycan array binding signal (z-score)” value (Gal(a1-4)GlcNAc; mutation: D138V, E140I) was 0.017.

With Avaren (Actinomycete K97) the “glycan array binding signal (z-score)” value [7] was -0.081 and the “glycan array binding signal (z-score)” value [8] was 1.97.

In the case of HARE (Homo sapiens), Q8WWQ8, the “glycan array binding signal (z-score)” value (Gal(b1-2)Gal) is reported as -0.074 and the “glycan array binding signal (z-score)” value (Gal(b1-3)Gal) is reported as 2.26.

With Siglec-8 (Homo sapiens), Q9NYZ4 the “glycan array binding signal (z-score)” value (Gal(a1-4)Gal(b1-4)Glc; mutation: R125K) was 0.026, the “glycan array binding signal (z-score)” value [9] was -0.073 and the “glycan array binding signal (z-score)” value (Gal(b1-3)GalNAc(b1-3)Gal) was -0.035. The “glycan array binding signal (z-score)” value [3] was -0.162 and the “glycan array binding signal (z-score)” value [8] was 0.166.

With 6RG (Lolium perenne) the “glycan array binding signal (z-score)” value (Gal(a1-4)Gal(b1-4)Glc) was 6.7, the “glycan array binding signal (z-score)” value [10] was 6.16 and the “glycan array binding signal (z-score)” value [4] was 0.249.

PILRb (Mus musculus), Q2YSF2 was tested, and the “glycan array binding signal (z-score)” value (Gal(a1-4)Gal(b1-4)Glc) was 0.026, the “glycan array binding signal (z-score)” value (Gal(b1-2)Gal) was -0.075 and the “glycan array binding signal (z-score)” value [9] was 0.382. The “glycan array binding signal (z-score)” value [11] was 0.611.

For wLAT-1A (Homo sapiens), Q01650, the “glycan array binding signal (z-score)” value [6] was -0.218.

“Regenerating Gene IV (Homo sapiens), Q9BYZ8” was tested, and the “glycan array binding signal (z-score)” value [12] was -0.44, the “glycan array binding signal (z-score)” value (Gal(b1-3)Gal) was -0.546 and the “glycan array binding signal (z-score)” value [13] was -0.615.
